AmpC detergent – qHTS Inhibitors of AmpC Beta-Lactamase (assay with detergent); AID 485294, 2010; P00811; AmpC hydrolysis of nitrocefin, absorbance 480 nm, 0.01% Triton; hit rate 0.041% among 370,000; Potency, µM (series often up to 114 µM), without a hit: at the highest dose activity change, negative = inhibition, actives largely listed as inhibitors;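 also: potency is read from the fitted curve at half-maximal effect; 0% = no-compound wells and -100% = no-enzyme wells; nearly all actives have a fitted effect of over 25% in size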
Target sequence (P00811 whole entry, looked up): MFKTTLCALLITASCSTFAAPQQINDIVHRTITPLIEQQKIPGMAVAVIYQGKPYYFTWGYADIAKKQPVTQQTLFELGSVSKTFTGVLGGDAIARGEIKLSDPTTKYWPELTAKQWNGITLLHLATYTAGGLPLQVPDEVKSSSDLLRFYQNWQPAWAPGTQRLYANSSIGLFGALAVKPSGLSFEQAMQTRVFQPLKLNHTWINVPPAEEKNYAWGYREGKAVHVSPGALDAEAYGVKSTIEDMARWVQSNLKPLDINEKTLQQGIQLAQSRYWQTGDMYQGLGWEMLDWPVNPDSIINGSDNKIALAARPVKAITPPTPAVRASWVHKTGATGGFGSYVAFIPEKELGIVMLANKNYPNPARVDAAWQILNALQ
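AmpC (5.3 nM in the dispensed reagent) in 20 mM phosphate pH 7.0 with 0.01% (detergent screen) or 0.0001% Triton X-100 was preincubated with compounds for 15 min at room temperature. Nitrocefin was then added from an 800 uM solution, and hydrolysis was followed at 480 nm.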
SARS PLP yeast – qHTS of Yeast-based Assay for SARS-CoV PLP. S. cerevisiae expressing SARS-CoV PLpro, growth rescue. Potency, µM (titrated, usually from 32.9 µM), for inactives: top-dose activity, positive = growth rescue, actives largely listed as activators. hit rate 0.19% among 330,000. AID 485353, 2010; calls by dose curve; also: potency is read from the fitted curve at half-maximal effect; 0% is about no effect; nearly all actives have a fitted effect of over 55% in size
Cycloheximide cs – Cycloheximide Counterscreen for Small Molecule Inhibitors of Shiga Toxin; hit rate 12% among 300,000; AID 2314, 2010; cell reporter, cycloheximide protein synthesis inhibition counterscreen; max response, %; in the data active = max response mostly above about 13%, no sharp cut-off; inactive = mostly below about 14%; also: read at 38.3 µM for the half of the compounds with a filed dose; 0% is about no effect
AMA1-RON2 inh – qHTS for Inhibitors of AMA1-RON; Towards Development of Antimalarial Drug Lead: Primary Screen. AlphaScreen AMA1-biotinylated RON2 peptide binding. Potency, µM (top dose mostly 58.2 µM), inactives show at the highest dose activity change, negative = inhibition, hits mostly inhibitors. hit rate 0.2% among 360,000;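 also: potency is read from the fitted curve at half-maximal effect; 0% = vehicle wells and -100% = peptide control; nearly all actives have a fitted effect of over 45% in size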
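AMA1 (3D7) with his tag at 25 nM final met compounds first, then biotinylated RON2 peptide at 25 nM; detection used donor plus acceptor beads, 10 µg/mL apiece, read by AlphaScreen after 30 min at room temperature.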
Shiga inhibitor – A qHTS for Small Molecule Inhibitors of Shiga Toxin | Vero cells, Shiga toxin protein synthesis inhibition reporter | inhibition, % at 38.7 µM | hit rate 9.2% among 290,000 | AID 2315, 2010; in the data active = inhibition mostly above about 28%, no sharp cut-off; inactive = mostly below about 43%; also: 0% is about no effect
AmpC inh no detg – qHTS Inhibitors of AmpC Beta-Lactamase (assay without detergent); AmpC nitrocefin hydrolysis, absorbance 480 nm, 0.0001% Triton; Potency, µM (highest dose often 57.1 µM), inactives show at the top dose activity change, negative = inhibition, hits mostly inhibitors; hit rate 0.52% among 330,000;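 also: potency is read from the fitted curve at half-maximal effect; plate controls were no compound for no effect and no enzyme for full effect; nearly all actives have a fitted effect of over 20% in size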
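20 mM phosphate pH 7.0 + 0.01% (detergent screen) or 0.0001% Triton X-100; 5.3 nM AmpC reagent; cpd preinc 15 min RT; nitrocefin (800 uM stock) to start; A480 q20 s × 4 min; Activity was normalised to no-enzyme and no-compound control wells.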
Active calls of the source: *; ? = inconclusive; · = no result shown; + = active, no number; ! = not active in a repeat. Shown is part of a subset that was picked to be rich in hits. Unless noted, calls follow the shape of the dose curve; as a rule, active = well fitted curve in the direction sought with a large enough effect; inconclusive = small, poorly fitted or top-dose-only effect, or another doubt; inactive = no such curve, though single readings can be large; an effect the other way counts as inactive or inconclusive.

SMILES | AmpC detergent | SARS PLP yeast | Cycloheximide cs | AMA1-RON2 inh | Shiga inhibitor | AmpC inh no detg
Cc1ccc2scc(N3CCN(C)CC3)c(=O)c2c1 | ? | · | 48* | · | 83* | ·
c1csc(-c2cnc3ccccc3n2)c1 | -15% | 1% | 29* | -1% | 75* | -11%
Cc1ccc(C(=O)/C=C/C(=O)O)cc1 | -3% | -34% | 7 | 21% | 6 | -26%
Cc1cnc(C(=O)OC(C(=O)c2ccccc2)c2ccccc2)cn1 (centres undefined) | 5% | 2% | · | -11% | · | -7%
O=C(Nc1ccc2c(c1)OCCO2)c1oc2ccccc2c1NC(=O)C1CC1 | -15% | -2% | 3 | 7% | 17 | -26%
Cc1ccc(NC(=O)NCc2ccc3c(c2)OCO3)cc1 | 4% | 7% | 16* | 10% | 27 | -9%
Cc1noc(C)c1C(=O)OCC(=O)NCc1ccc(Cl)cc1 | 1% | -5% | · | 9% | · | -14%
CC(SCc1ccccc1)C(=O)Nc1ccc2c(c1)OCO2 (centres undefined) | 1% | 1% | 37* | -1% | 44 | -25%
CCN(CC)C1CCN(C(=O)c2cc(COc3ccc(F)cc3Cl)on2)C1 (centres undefined) | 7% | -1% | 20 | -1% | 3 | 79%
O=C1c2ccccc2C(Nc2ccc(Cl)cn2)N1Cc1ccccc1 (centres undefined) | -14% | -28% | -3 | -6% | -5 | 9%
Cc1cccc(S(=O)(=O)NCC2CCCO2)c1 (centres undefined) | -1% | -4% | -2 | 7% | -8 | -25%
COc1cc(NC(=O)C2CC(=O)NC3=C2C(=O)CC(C)(C)C3)c(OC)cc1Cl (centres undefined) | 3% | 4% | -3 | -1% | -16 | 0%
CCS(=O)(=O)c1ccccc1C(=O)Nc1ccc(-c2nc3ccccc3s2)cc1 | 4% | · | · | · | · | ·
Cc1ccc(S(=O)(=O)N/N=C/c2cc([N+](=O)[O-])ccc2O)cc1[N+](=O)[O-] | ? | -3% | 4 | 12% | 77 | -37%
CCc1ccc(CN2CCN(C(=O)c3ccco3)CC2)cc1 | ? | -1% | 12 | ? | 15 | -7%
N#Cc1ccccc1S(=O)(=O)Nc1ccc2c(c1)OCCO2 | -8% | -1% | 14 | -19% | 15 | -10%
O=C(c1ccccc1[N+](=O)[O-])N1CCCN(C(=O)c2ccccc2[N+](=O)[O-])CC1 | ? | 7% | -4 | 3% | -7 | -7%
Cc1ccc(Cn2nnc3c(=O)[nH]c(C4CCN(S(=O)(=O)c5ccccc5)CC4)nc32)cc1 | -2% | 2% | -4 | -1% | -22 | 39%
O=C(COC(=O)c1cc(=O)[nH]c2ccccc12)NC1CCCC1 | ? | -1% | 9 | 7% | -7 | -18%
CC(C)(C)c1nc2c(s1)CCc1onc(-c3ccc(Br)cc3)c1-2 | · | · | · | -22% | · | ·
Nc1c(Cl)ncnc1N/N=C/c1cccnc1 | 4% | -4% | 15* | -12% | 14 | -14%
COc1ccc(N2CCN(c3oc(Cc4ccccc4)nc3C#N)CC2)cc1 | 3% | -7% | -4 | 17µM* | -22 | -12%
Cc1ccc(NC(=O)CCNS(=O)(=O)c2ccccc2)cc1S(=O)(=O)N1CCOCC1 | -3% | -2% | · | -14% | · | -3%
CCC(C)NC(=O)C1CN(S(=O)(=O)c2ccccc2)CCN1S(=O)(=O)c1ccccc1 (centres undefined) | -1% | -3% | 25* | -1% | 28 | -5%
CC(=O)c1ccc(N2CCN(c3ncccn3)CC2)c([N+](=O)[O-])c1 | -3% | -8% | 10 | -10% | 36 | 12%
SMILES | AmpC detergent | SARS PLP yeast | Cycloheximide cs | AMA1-RON2 inh | Shiga inhibitor | AmpC inh no detg
O=C(Nc1ccc2oc(-c3ccccc3)nc2c1)c1cccs1 | -1% | -31% | 55* | 2% | 67* | -32%
O=C1CCCCC1c1cccc2ccccc12 (centres undefined) | ? | -6% | -5 | -17% | -5 | -18%
CC(=O)c1ccc(OCC(=O)OC(C)C(=O)NC2CCCCC2C)cc1 (centres undefined) | 6% | 6% | · | -1% | · | -6%
CCN(Cc1ccccc1)Cc1ccc(OCc2ccccc2)cc1 | -14% | -19% | 15* | ? | 26 | -6%
CCOC(=O)c1c(C)n(Cc2ccc3c(c2)OCO3)c2ccc(O)cc12 | -11% | 0% | 30* | -6% | 38 | -36%
Fc1ccc(-c2nnc(-c3ccc(Cl)cc3)o2)cc1 | -11% | 9% | 18* | 16% | 46* | -4%
COc1cc(NC(=O)c2ccc(N)nc2)cc(C(=O)Nc2cccc(C(F)(F)F)c2)c1 | -6% | -1% | 13 | ? | 55* | -19%
Cc1ccc(C(=O)CC(=O)c2ccccc2C)c(O)c1 | -2% | 1% | 20* | 66% | 39 | -35%
COc1cccc(C(=O)NC(=S)Nc2ccccc2N2CCCC2)c1 | 0% | 7% | 17* | ? | 40 | -45%
COc1ccc(C(=O)/C=C/c2ccccc2OC)c(OC(=O)c2ccc([N+](=O)[O-])cc2)c1 | · | · | · | -1% | · | ·
Cc1ccc(NC(=O)/C=C/c2ccco2)cc1F | -2% | · | · | · | · | ·
Cc1ccc2c(c1)c1c3n2CCN(C(=O)c2cccc(C(F)(F)F)c2)C3CCC1 (centres undefined) | 0% | · | · | · | · | ·
COC(=O)CC1C(=O)NCCN1Cc1cn(-c2ccc(C)cc2)nc1-c1cccc(C)c1 (centres undefined) | 8% | 1% | 20* | 15% | 46* | 242%
O=C(O)c1ccc(Oc2ccc([N+](=O)[O-])cc2)c([N+](=O)[O-])c1 | · | · | · | -5% | · | ·
CC1(C)CC2(OC2c2ccccc2[N+](=O)[O-])C(=O)c2ccccc21 (centres undefined) | · | · | · | -16% | · | ·
CC(C)=CCN1CCN(Cc2cnc(N3CCOCC3)s2)CC1CCO (centres undefined) | 3% | -1% | 58* | 8% | 98* | -14%
COc1ccccc1C(=O)N1CCN(C2CCN(Cc3ccccc3)CC2)CC1 | 3% | · | 43* | 5% | -5 | ·
Cc1cccc(C(=O)NNC2=CC(=O)CC(C)(C)C2)c1O | -1% | 1% | 16* | 75% | 65* | 31%
O=C(C1CC1)N1CCc2cc(S(=O)(=O)NCc3ccccc3)ccc21 | 1% | 2% | 14* | 4% | 6 | -24%
CCOC(=O)c1c(C)[nH]c(C)c1S(=O)(=O)N1CCCC(C(=O)Nc2ccc(OC)c(OC)c2)C1 (centres undefined) | 8% | · | · | · | · | ·
Cn1nnc2c(sc3nc(N4CCOCC4)c4c(c32)CCCC4)c1=O | ? | 1% | -1 | 15% | -7 | -6%
Cc1cccc(/C(N)=N/OC(=O)CCCc2ccccc2)c1 | -2% | 0% | 57* | 38% | 66* | -27%
C=C(C)CN(CC)C(=O)CCc1nnc(CCCc2ccccc2)o1 | 9% | -1% | 39* | -2% | 61* | 52%

Assay outcomes (PubChem BioAssay)
